Laboratory results taken from PubChem BioAssay AID1159580 (chemical genetic matrix, 2015).
In all, about 5,500 compounds went through this assay and about 2,000 (36%) were called active. Roughly 18% stayed inconclusive and do not appear here. Cut-off read from the data, not from the text of the source: active = normalized growth mostly below about 0.91 (no sharp cut-off); inconclusive = no clear call, values can overlap the other calls; inactive = mostly above about 0.92. The list shows a part of the results.

Assay: chemical genetic growth profiling, strain panel (AID 1159580);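 note: tested at 20 µM; growth read once vehicle control cultures reached saturation at 30 °C; 1 = growth at the plate median or of vehicle wells; lower values mean less growth of the strain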
Settings: S. cerevisiae deletion strains, growth OD

Measured: normalized growth

CC1(C)C(=O)N(CCN2CCC(C(=O)c3ccc(F)cc3)CC2)c2ccccc21
inactive: locus YAL013W, strain DEP1, hits give low values 0.998 | locus YAL040C, strain CLN3, hits give low values 1.01 | locus YCL061C, strain MRC1 (second series), hits give low values 0.999 | locus YDR150W, strain NUM1, hits give low values 0.998 | locus YDR363W, strain ESC2, hits give low values 0.992 | locus YER002W, strain NOP16, hits give low values 1.01 | locus YGR229C, strain SMI1, hits give low values 0.993 | locus YNL128W, strain TEP1, hits give low values 1.03 | locus YNL175C, strain NOP13, hits give low values 1.02 | locus YNL197C, strain WHI3, hits give low values 1.02 | locus YNL224C, strain SQS1, hits give low values 1.02 | locus YNL322C, strain KRE1, hits give low values 1 | locus YOR083W, strain WHI5 (second series), hits give low values 0.969 | locus YPL055C, strain LGE1, hits give low values 0.982
